Screens deposited in PubChem BioAssay by Buhrlage Lab, Dana-Farber Cancer Institute and Novartis Institutes for BioMedical Research (Cambridge, Mass).
USP17 inh: inhibitors of human USP17 deubiquitinase | Ubiquitin carboxyl-terminal hydrolase 17-like protein 5 (Homo sapiens), A8MUK1 | purified USP17, Ub-rhodamine cleavage fluorescence, 3 h | inhibition, % at 50 µM | 6.5% of 47,000 active
Target sequence (A8MUK1 whole entry, looked up): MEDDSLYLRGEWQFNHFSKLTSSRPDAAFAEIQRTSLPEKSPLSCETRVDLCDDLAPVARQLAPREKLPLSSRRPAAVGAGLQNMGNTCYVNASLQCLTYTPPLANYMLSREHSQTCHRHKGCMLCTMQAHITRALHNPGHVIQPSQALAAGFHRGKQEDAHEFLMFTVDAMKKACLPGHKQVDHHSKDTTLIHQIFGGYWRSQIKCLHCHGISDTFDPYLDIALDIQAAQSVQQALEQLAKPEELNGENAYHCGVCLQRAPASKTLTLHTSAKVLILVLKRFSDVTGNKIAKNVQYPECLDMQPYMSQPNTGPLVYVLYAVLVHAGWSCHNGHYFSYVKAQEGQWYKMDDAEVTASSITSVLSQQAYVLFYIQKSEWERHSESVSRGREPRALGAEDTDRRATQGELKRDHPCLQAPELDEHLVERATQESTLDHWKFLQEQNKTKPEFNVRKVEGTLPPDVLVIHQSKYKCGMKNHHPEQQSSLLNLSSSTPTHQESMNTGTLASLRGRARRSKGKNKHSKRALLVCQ
USP30 block: inhibitors of human USP30 deubiquitinase; 5.3% of 47,000 active; Ubiquitin carboxyl-terminal hydrolase 30 (Homo sapiens), Q70CQ3; purified USP30, Ub-rhodamine cleavage fluorescence; inhibition, % at 25 µM
USP8 block: inhibitors of human USP8 deubiquitinase | purified USP8, Ub-rhodamine cleavage fluorescence, 30 min | AID 1645853, 2021 | inhibition, % at 20 µM | 4.2% of 47,000 active
USP28 block: inhibitors of human USP28 deubiquitinase. purified USP28, Ub-rhodamine cleavage fluorescence, 30 min. 3% of 47,000 active. inhibition, % at 25 µM. Ubiquitin carboxyl-terminal hydrolase 28 (Homo sapiens), Q96RU2
OTUD3 block: inhibitors of human OTUD3 deubiquitinase | OTU domain-containing protein 3 (Homo sapiens), Q5T2D3 | purified OTUD3, Ub-rhodamine fluorescence, 2 h | inhibition, % at 25 µM | 0.7% of 47,000 active | AID 1645858, 2021
Large screens that a line does not name were inactive. A selection: hits, their analogues and other compounds. The true share with any hit is near 13%. Rule as the data show it: active = inhibition above about 30%; inactive = the rest.

Cc1ccc(N2CC(C(=O)NCCc3ccc(Cl)cc3)CC2=O)cc1 (configuration not stated)	USP17 inh 40.5
Cc1ccc(-c2c3c4n(c(-c5ccc(Cl)cc5)cn4c2C(=O)Nc2ccccc2Cl)CCCC3)cc1	USP8 block 43
O=C(Nc1ccccc1)c1ccc(-c2ccccc2)s1	USP17 inh 54 (no result: USP30 block, USP28 block)
CCC(C)N1CNc2c(c(=O)[nH]c(=O)n2Cc2ccco2)C1 (configuration not stated)	USP30 block 39.1 (no result: USP17 inh)
Cc1ccc(-n2cc3c(N4CCCC(C(=O)NCC5CCCCC5)C4)ncnc3n2)cc1 (configuration not stated)	USP17 inh 59.8, USP30 block 38.6
Cn1ncc2c(NCc3ccccc3)nc(NCCO)nc21	none
Cc1nc(NCc2ccc(Cl)cc2)cc(-c2cncc(-c3cccs3)c2)n1	USP17 inh 35
Cc1cnc(-c2cc(CC3CCCN(Cc4scnc4C)C3)ncn2)[nH]1 (configuration not stated)	none
COc1cccc(CNC(=O)c2sc(-c3ccc(OC)c(OC)c3)nc2C)c1	USP17 inh 44.9
COc1cc(NC(=O)Cc2ccccc2)ccc1NC(=O)c1cc2ccccc2o1	USP17 inh 70, USP30 block 41
Cc1cccc(CNC(=O)CCc2nc3c(C)cccc3c(=O)n2C)c1	none
Cc1ccc(-n2nnnc2-c2cnc3cc(Cl)ccc3c2N)cc1	USP8 block 44
CN(C)C=Nc1c(C#N)cnn1-c1ccc([N+](=O)[O-])cc1	USP30 block 74
O=C(Cn1cnc2c(cnn2-c2ccc(Cl)cc2)c1=O)NCc1ccccc1Cl	USP17 inh 55.0, OTUD3 block 35.6
Cc1cc(S(=O)(=O)N2CCC(C3(C)NC(=O)NC3=O)CC2)ccc1F (configuration not stated)	USP8 block 53
Cc1ccc(S(=O)(=O)N(C)c2ccc(OCC(=O)Nc3cc(C)nn3-c3ccccc3)cc2)cc1	none
Cn1nc(C(=O)Nc2cccc(F)c2)c(=O)c2ccccc21	USP17 inh 44.6, USP30 block 36.7
CCCC[C@@H](C)/C=C(C)/C=C(\C)C(=O)NC1=C[C@](O)(/C=C/C=C/C=C/C(=O)NC2=C(O)CCC2=O)[C@@H]2O[C@@H]2C1=O	USP17 inh 73.3, USP28 block 72.9, OTUD3 block 68.7
COc1cccc(-c2cn[nH]c2C2CCCN2C(=O)c2ccccn2)c1 (configuration not stated)	none
Cc1cc(C)cc(C(=O)N2CCC(Oc3ccc(C(=O)N(C)C)cn3)CC2)c1	USP28 block 43.9
CC(=O)Nc1ccc2nc(N3CCC(C(=O)N4CCN(C)CC4)CC3)cc(C)c2c1	USP8 block 31
O=C(O)c1cccc2[nH]c(-c3ccc(O)cc3)nc12	USP8 block 41
COc1ccc(NC(=O)C2CCCN(S(=O)(=O)N3CCC(C)CC3)C2)cc1 (configuration not stated)	USP17 inh 38.4
CCOc1ccccc1-c1nc(-c2cn(Cc3cccc(F)c3)nn2)no1	none
COc1cc2[nH]c(=O)n(CCC(=O)N3CCN(c4ccccc4)CC3)c(=O)c2cc1OC	none
Cc1ccc(C(=O)C(C)OC(=O)c2cc3ccccc3oc2=O)cc1 (configuration not stated)	USP17 inh 47 (no result: USP30 block, USP28 block)
O=S(=O)(Nc1nnc(C2CC2)s1)c1cccc2nonc12	USP17 inh 37 (no result: USP30 block, USP28 block)
O=C(Cn1c(=O)n(-c2ccc(CC(=O)NC3CCCC3)cc2)c(=O)c2ccccc21)NCc1ccco1	none
COC[C@H]1O[C@@H](O[C@@H]2OC[C@@H]3O[C@]4(O[C@H]3[C@H]2OC(C)=O)O[C@H](C)[C@@](O)(C(C)=O)[C@@H]2OCO[C@H]24)[C@@H](OC)[C@@H](O)[C@@H]1O[C@@H]1O[C@H](C)[C@H](OC)[C@H](O[C@H]2C[C@@]3(C)O[C@@]4(C[C@@H](O)[C@H](O[C@H]5C[C@@H](O)[C@H](OC(=O)c6c(C)c(Cl)c(O)c(Cl)c6OC)[C@@H](C)O5)[C@@H](C)O4)O[C@@H]3[C@@H](C)O2)[C@H]1O	none
O=C(C1CCC(=O)N1S(=O)(=O)c1ccccc1)N1CCN(Cc2ccccc2)CC1 (configuration not stated)	none
Cc1ccccc1CNC(=O)Cn1c(=O)n(-c2ccccc2)c2ncccc21	USP17 inh 47
COc1ccc(C)cc1-n1c(SCC(C)=O)nc2ccccc2c1=O	none
CC(C)(OC(=O)c1ccccc1)[C@H]1Cc2cc3ccc(=O)oc3cc2O1	none
CC(OC(=O)c1ccc2c(=O)n3c(nc2c1)CCCCC3)C(=O)Nc1ccc2c(c1)OCO2 (configuration not stated)	none
COc1cc(-c2nc3sc4c(c3c(=O)[nH]2)CCCC4)cc(OC)c1O	none
Cc1ccc(S(=O)(=O)c2cnc3ccc(F)cc3c2N2CCCC2)cc1	USP30 block 37
NC(=O)CSc1nnc2ccc(-c3ccc4c(c3)OCO4)nn12	none
CCOc1cc(C2C3=C(CC(C)(C)CC3=O)Nc3ccccc3N2C(=O)c2ccccc2)ccc1OCc1ccc(Cl)cc1 (configuration not stated)	none
COc1ccc(-n2c(SCC(=O)c3ccc(F)cc3)nnc2-c2cccnc2)cc1	USP17 inh 71
COc1ccc(Cl)c2sc(N3CCN(C(=O)c4ccn(C)n4)CC3)nc12	USP17 inh 47.1
Cc1ccc(NC(=O)CNC(=O)c2cc3ccccc3o2)cc1F	none
CCOc1ccc2nc(SCc3cn4cc(Cl)ccc4n3)[nH]c2c1	USP28 block 40.8
COc1ccc(-c2nnc(-c3cccc(S(=O)(=O)N4CCOCC4)c3)o2)cc1	none
O=C(Cn1cnc2c(cnn2-c2cccc(Cl)c2)c1=O)N1CCCC1	none
CN(C)S(=O)(=O)c1cccc(NC(=O)c2ccc(N3CCCC3=O)cc2)c1	USP17 inh 48, USP30 block 32, USP28 block 44
O=C(Cc1ccc(Cl)cc1)N1CCC2(C1)C(=O)Nc1ccccc12 (configuration not stated)	none
O=C(c1cc(-c2ccc(Cl)cc2)n[nH]1)N1CCN(c2ccc(N3CCOCC3)nn2)CC1	none
CN1CCc2c(C#N)c(NCc3cccnc3)n3cnnc3c2C1	none
Cc1cc(F)ccc1NC(=O)C1Cc2ccccc2O1 (configuration not stated)	none (no result: USP30 block, USP28 block)
O=C(Nc1cc(C(F)(F)F)cc(C(F)(F)F)c1)c1ccc(-c2ccccn2)s1	USP30 block 41
O=C(CNC(=O)c1cc2ccccc2o1)Nc1ccc2c(c1)OCCO2	USP17 inh 63, USP28 block 56
Cc1cccc(NC(=O)CC2Nc3ccccc3OC2=O)c1 (configuration not stated)	USP17 inh 40.5
COc1cc(C2CCN(C(=O)c3ccccc3)CC2)on1	USP8 block 32
CCCn1c(-c2ccc(F)cc2)cn2c(-c3ccccc3)c(-c3ccccc3)nc12	USP8 block 68
C[C@H](NC(=O)C1(c2ccccc2)CCN(C(=O)[C@@H]2Cc3ccccc3CN2C(=O)OC(C)(C)C)CC1)C(=O)O	none
